# “And” between values parts separate entries of the source, which are not always exact repeats. Equal values may be shown once. Read-outs that look alike come from different tables or passages of the source.
# How the values were obtained:
# MEK1 = test system: T1, MEK1; details: concentration: 1 μM, replicates: in singlicate, n = 1
# T1 construct: gene MAP2K1
# MEK2 = test system: T2, MEK2; details: concentration: 1 μM, replicates: in singlicate; n = 1
# T2 construct: gene MAP2K2
# MEK3 = test system: T3, MEK3; details: concentration: 1 μM, replicates: in singlicate; n = 1
# T3 construct: gene MAP2K3
# MEK4 = test system: T4, MEK4; details: concentration: 1 μM, replicates: in singlicate, n = 1
# T4 construct: gene MAP2K4
# MEK5 = test system: T5, MEK5; details: concentration: 1 μM, replicates: in singlicate; n = 1
# T5 construct: gene MAP2K5
# MEK6 = test system: T6, MEK6; details: concentration: 1 μM, replicates: in singlicate, n = 1
# T6 construct: gene MAP2K6
# MELK = details: concentration: 1 μM, replicates: in singlicate, n = 1
# MERTK = details: concentration: 1 μM, replicates: in singlicate, n = 1
# MET = details: concentration: 1 μM, replicates: in singlicate, n = 1
# MINK = test system: T7, MINK; details: concentration: 1 μM, replicates: in singlicate, n = 1
# T7 construct: gene MINK1
# MKK7 = details: concentration: 1 μM, replicates: in singlicate, n = 1
# MKNK1 = details: concentration: 1 μM, replicates: in singlicate, n = 1
# MKNK2 = details: concentration: 1 μM, replicates: in singlicate, n = 1
# MLCK = test system: T8, MLCK; details: concentration: 1 μM, replicates: in singlicate, n = 1
# T8 construct: gene MYLK3
# MLK1 = test system: T9, MLK1; details: concentration: 1 μM, replicates: in singlicate, n = 1
# T9 construct: gene MAP3K9
# MLK2 = details: concentration: 1 μM, replicates: in singlicate, n = 1
# MLK3 = details: concentration: 1 μM, replicates: in singlicate, n = 1
# MRCKA = details: concentration: 1 μM, replicates: in singlicate, n = 1
# MRCKB = test system: T10, MRCKB; details: concentration: 1 μM, replicates: in singlicate, n = 1
# T10 construct: gene CDC42BPB
# MST1R = details: concentration: 1 μM, replicates: in singlicate, n = 1
# 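Further: KINOMEscan kinase panel screen.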
compound,measurement,setting,value
CC(C)Oc1ccc2c(-c3ccnc(Nc4ccc(N5CCN(C)CC5)cc4)n3)cnn2n1 [GW696155],%Inh,MEK1,25%
same,%Inh,MEK2,43%
same,%Inh,MEK3,43%
same,%Inh,MEK4,50%
same,%Inh,MEK5,82%
same,%Inh,MEK6,53%
same,%Inh,MELK,71%
same,%Inh,MERTK,10%
same,%Inh,MET,0%
same,%Inh,MINK,65%
same,%Inh,MKK7,0%
same,%Inh,MKNK1,37%
same,%Inh,MKNK2,84%
same,%Inh,MLCK,42%
same,%Inh,MLK1,0%
same,%Inh,MLK2,0%
same,%Inh,MLK3,0%
same,%Inh,MRCKA,35%
same,%Inh,MRCKB,0%
same,%Inh,MST1R,0%
NCC(NC(=O)c1cc(-c2cn[nH]c2)c(-c2ccnc3[nH]ccc23)s1)c1ccccc1.O=C(O)C(F)(F)F.O=C(O)C(F)(F)F (centres unmarked) [GSK1325775],%Inh,MEK1,0%
same,%Inh,MEK2,11%
same,%Inh,MEK3,82%
same,%Inh,MEK4,35%
same,%Inh,MEK5,80%
same,%Inh,MEK6,24%
same,%Inh,MELK,38%
same,%Inh,MERTK,0%
same,%Inh,MET,0%
same,%Inh,MINK,59%
same,%Inh,MKK7,0%
same,%Inh,MKNK1,63%
same,%Inh,MKNK2,94.2%
same,%Inh,MLCK,96.3%
same,%Inh,MLK1,0%
same,%Inh,MLK2,0%
same,%Inh,MLK3,0%
same,%Inh,MRCKA,80%
same,%Inh,MRCKB,98.6%
same,%Inh,MST1R,5%
Cc1ccc(C(=O)NCC(N)=O)cc1-n1c(C)cc(OCc2ccc(F)cc2F)c(Br)c1=O,%Inh,MEK1,0%
same,%Inh,MEK2,26%
same,%Inh,MEK3,0%
same,%Inh,MEK4,0%
same,%Inh,MEK5,2%
same,%Inh,MEK6,13%
same,%Inh,MELK,24%
same,%Inh,MERTK,3%
same,%Inh,MET,15%
same,%Inh,MINK,0%
same,%Inh,MKK7,0%
same,%Inh,MKNK1,0%
same,%Inh,MKNK2,0%
same,%Inh,MLCK,0%
same,%Inh,MLK1,25%
same,%Inh,MLK2,19%
same,%Inh,MLK3,22%
same,%Inh,MRCKA,3%
same,%Inh,MRCKB,12%
same,%Inh,MST1R,29%
Cn1ccc2ncnc(Oc3ccc(NC(=O)Nc4ccncc4)c(Cl)c3)c21,%Inh,MEK1,40%
same,%Inh,MEK2,32%
same,%Inh,MEK3,0%
same,%Inh,MEK4,0%
same,%Inh,MEK5,4%
same,%Inh,MEK6,0%
same,%Inh,MELK,0%
same,%Inh,MERTK,0%
same,%Inh,MET,0%
same,%Inh,MINK,0%
same,%Inh,MKK7,0%
same,%Inh,MKNK1,0%
same,%Inh,MKNK2,0%
same,%Inh,MLCK,0%
same,%Inh,MLK1,0%
same,%Inh,MLK2,5%
same,%Inh,MLK3,0%
same,%Inh,MRCKA,0%
same,%Inh,MRCKB,0%
same,%Inh,MST1R,17%
O=c1cc(N2CCOCC2)nc2n(Cc3cccc4ccccc34)ccn12 [GSK2333389],%Inh,MEK1,0%
same,%Inh,MEK2,0%
same,%Inh,MEK3,0%
same,%Inh,MEK4,3%
same,%Inh,MEK5,18%
same,%Inh,MEK6,0%
same,%Inh,MELK,0%
same,%Inh,MERTK,23%
same,%Inh,MET,0%
same,%Inh,MINK,0%
same,%Inh,MKK7,0%
same,%Inh,MKNK1,0%
same,%Inh,MKNK2,3%
same,%Inh,MLCK,0%
same,%Inh,MLK1,0%
same,%Inh,MLK2,2%
same,%Inh,MLK3,0%
same,%Inh,MRCKA,0%
same,%Inh,MRCKB,0%
same,%Inh,MST1R,12%
COc1cc2c(cc1OC[C@@H](O)CO)ncc1c3ccc(C#N)cc3[nH]c21,%Inh,MEK1,45%
same,%Inh,MEK2,42%
same,%Inh,MEK3,0%
same,%Inh,MEK4,0%
same,%Inh,MEK5,99.9%
same,%Inh,MEK6,0%
same,%Inh,MELK,31%
same,%Inh,MERTK,0%
same,%Inh,MET,0%
same,%Inh,MINK,91.9%
same,%Inh,MKK7,0%
same,%Inh,MKNK1,97.1%
same,%Inh,MKNK2,99.4%
same,%Inh,MLCK,94.5%
same,%Inh,MLK1,3%
same,%Inh,MLK2,0%
same,%Inh,MLK3,0%
same,%Inh,MRCKA,0%
same,%Inh,MRCKB,0%
same,%Inh,MST1R,9%
CSc1ccc(-c2cc3ncnc(SCC(=O)O)c3s2)cc1,%Inh,MEK1,0%
same,%Inh,MEK2,0%
same,%Inh,MEK3,2%
same,%Inh,MEK4,0%
same,%Inh,MEK5,1%
same,%Inh,MEK6,0%
same,%Inh,MELK,10%
same,%Inh,MERTK,0%
same,%Inh,MET,3%
same,%Inh,MINK,8%
same,%Inh,MKK7,0%
same,%Inh,MKNK1,0%
same,%Inh,MKNK2,0%
same,%Inh,MLCK,3%
same,%Inh,MLK1,0%
same,%Inh,MLK2,24%
same,%Inh,MLK3,0%
same,%Inh,MRCKA,8%
same,%Inh,MRCKB,34%
same,%Inh,MST1R,36%
O=C(Nc1cccc(-c2nn3ncccc3c2-c2ccnc(Nc3cccc(C(F)(F)F)c3)n2)c1)c1c(F)cccc1F [GSK299495],%Inh,MEK1,48%
same,%Inh,MEK2,54%
same,%Inh,MEK3,0%
same,%Inh,MEK4,29%
same,%Inh,MEK5,97.6%
same,%Inh,MEK6,7%
same,%Inh,MELK,0%
same,%Inh,MERTK,51%
same,%Inh,MET,0%
same,%Inh,MINK,0%
same,%Inh,MKK7,0%
same,%Inh,MKNK1,0%
same,%Inh,MKNK2,24%
same,%Inh,MLCK,11%
same,%Inh,MLK1,0%
same,%Inh,MLK2,0%
same,%Inh,MLK3,0%
same,%Inh,MRCKA,58%
same,%Inh,MRCKB,68%
same,%Inh,MST1R,44%
CN(C(=O)c1ccc(-c2cc(-c3c[nH]nc3-c3ccccn3)ccn2)cc1)C1CCOCC1 [GW810083],%Inh,MEK1,0%
same,%Inh,MEK2,0%
same,%Inh,MEK3,14%
same,%Inh,MEK4,0%
same,%Inh,MEK5,5%
same,%Inh,MEK6,0%
same,%Inh,MELK,41%
same,%Inh,MERTK,0%
same,%Inh,MET,0%
same,%Inh,MINK,8%
same,%Inh,MKK7,0%
same,%Inh,MKNK1,0%
same,%Inh,MKNK2,37%
same,%Inh,MLCK,0%
same,%Inh,MLK1,0%
same,%Inh,MLK2,0%
same,%Inh,MLK3,0%
same,%Inh,MRCKA,4%
same,%Inh,MRCKB,10%
same,%Inh,MST1R,0%
CC(C)(CN)c1nc(-c2ccc(Cl)c(O)c2)c(-c2ccncc2)[nH]1.O=C(O)C(F)(F)F [SB-477794],%Inh,MEK1; 1 µM,14% and 2%
same,%Inh,MEK2,20%
same,%Inh,MEK3,0%
same,%Inh,MEK4; 1 µM,0% and 8%
same,%Inh,MEK5,99.5%
same,%Inh,MEK6; 1 µM,0% and 100%
same,%Inh,MELK; 1 µM,25% and 51%
same,%Inh,MERTK; 1 µM,32% and 45%
same,%Inh,MET; 1 µM,0% and 12%
same,%Inh,MINK; 1 µM,91.7% and 93.9%
same,%Inh,MKK7; 1 µM,26% and 0%
same,%Inh,MKNK1; 1 µM,9% and 0%
same,%Inh,MKNK2; 1 µM,9% and 0%
same,%Inh,MLCK; 1 µM,0% and 14%
same,%Inh,MLK1; 1 µM,0% and 7%
same,%Inh,MLK2; 1 µM,0% and 10%
same,%Inh,MLK3; 1 µM,0% and 32%
same,%Inh,MRCKA; 1 µM,46% and 35%
same,%Inh,MRCKB; 1 µM,76% and 72%
same,%Inh,MST1R; 1 µM,39% and 0%

# Reference: article PMC5540273 (PLoS ONE, 2017)
